Source: paper PMC5540273 (PLoS ONE, 2017)

What was measured:
Details in all cases: concentration: 1 μM,replicates: in singlicate; n = 1
[1] = system: JAK1(JH2domain-pseudokinase)
[2] = system: JAK2(JH1domain-catalytic)
[3] = system: JAK3(JH1domain-catalytic)
JNK1 = system: T1, JNK1
T1 construct: gene MAPK8

JNK2 = system: T2, JNK2
T2 construct: gene MAPK9

JNK3 = system: T3, JNK3
T3 construct: gene MAPK10

KIT-autoinhibited = system: KIT-autoinhibited
KIT = system: KIT
LATS1 = system: LATS1
LATS2 = system: LATS2
LCK = system: LCK
LIMK1 = system: LIMK1
LIMK2 = system: LIMK2
LKB1 = system: T4, LKB1
T4 construct: gene STK11

LOK = system: T5, LOK
T5 construct: gene STK10

LRRK2 = system: LRRK2
LTK = system: LTK
LYN = system: LYN
LZK = system: T6, LZK
T6 construct: gene MAP3K13

MAK = system: MAK
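Also: KINOMEscan kinase panel screen.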

SMILES	%Inh [1] [%]	%Inh [2] [%]	%Inh [3] [%]	%Inh (JNK1) [%]	%Inh (JNK2) [%]	%Inh (JNK3) [%]	%Inh (KIT-autoinhibited) [%]	%Inh (KIT) [%]	%Inh (LATS1) [%]	%Inh (LATS2) [%]	%Inh (LCK) [%]	%Inh (LIMK1) [%]	%Inh (LIMK2) [%]	%Inh (LKB1) [%]	%Inh (LOK) [%]	%Inh (LRRK2) [%]	%Inh (LTK) [%]	%Inh (LYN) [%]	%Inh (LZK) [%]	%Inh (MAK) [%]
C[C@@H](Oc1cc(-n2cnc3cc(-c4ccncc4)ccc32)sc1C(N)=O)c1ccccc1Cl [GSK479719]	0	58	48	7	10	11	0	64	10	0	54	31	0	0	99.8	4	0	0	0	0
Cl.c1ccc(Oc2ccc(Nc3ccnc4cc(-c5ccc(CN6CCNCC6)o5)ccc34)cc2)nc1 [GW567142]	17	100	0	0	3	0	10	87	0	0	82	0	0	0	54	4	0	4	7	21
CS(=O)(=O)Nc1ccc(-c2ccnc3[nH]ccc23)cc1 [GSK993273]	9	97.7	97.1	49	27	28	0	59	42	82	25	0	13	0	0	35	0	0	8	0
NC(=O)c1ccc(-c2cc3ncnc(SCC(=O)O)c3s2)cc1	50	0	22	22	0	0	22	68	0	0	2	0	21	18	0	11	0	23	2	45
CS(=O)(=O)c1cccc(CNc2nc(Nc3ccc4c(c3)[C@@H]3C[C@@H]4CNC3=O)ncc2C(F)(F)F)c1	91.1	98.4	100	38	30	46	39	42	24	45	0	0	0	12	81	72	5	25	0	0
C[C@@H](Oc1cc(-n2cnc3ccc(-c4ccncc4)cc32)sc1C(N)=O)c1ccccc1Cl [GSK483724]	0	19	0	45	27	18	6	36	3	54	40	20	0	0	92.2	8	25	0	0	29
COC(=O)c1cccc(NC(=O)NC2CCN(c3ccnc(NCc4ccc(F)cc4)n3)CC2)c1 [GSK1379860]	0	6	0	7	23	3	0	7	0	0	4	4	0	0	0	8	0	0	0	28
Cn1ccc2ncnc(Oc3ccc(NC(=O)Nc4cc(C(C)(C)C)on4)c(Cl)c3)c21	0	8	6	12	48	7	30	100	20	25	98.2	13	17	0	99.9	3	39	95.4	0	0
CS(=O)c1ccc(-c2coc3ccc(-c4n[nH]c(=O)o4)cc23)cc1 (centres unmarked)	3	23	23	23	20	16	0	0	11	21	0	0	0	16	99.7	13	0	16	2	0
COc1cccc(C2=C(Nc3cccc(Cl)c3)C(=O)NC2=O)c1 [SB-341556]	0	45	92.9	25	44	32	0	14	0	0	15	67	0	0	9	83	86	0	0	0
